What all share (format): functional
The target of assay [1] is Solute carrier family 2, facilitated glucose transporter member 1 (Homo sapiens) (UniProt P11166). The assay is described as follows: ST_JUDE_LEISH: Cytotoxicity at 2uM final concentration against transgenic Leishmania Mexicana promastigotes LmGLUT1 that are glucose transport deficient and complemented with the human glucose transporter GLUT1. Activity is measured by DNA content using SYBR green in vitro.

The target in assay [2] is Hexose transporter 1 (Plasmodium falciparum) (UniProt O97467). The assay is described as follows: ST_JUDE_LEISH: Cytotoxicity at 2uM final concentration against transgenic Leishmania Mexicana promastigotes LmPfHT that are glucose transport deficient and complemented with the Plasmodium falciparum hexose transporter. Activity is measured by DNA content using SYBR green in vitro.

Assay [3] deals with Glucose transporter (Leishmania mexicana) (UniProt O61059). As to the kind of experiment: ST_JUDE_LEISH: Cytotoxicity at 2uM final concentration against transgenic Leishmania Mexicana promastigotes LmGT2 that are glucose transport deficient and complemented with the L. Mexicana glucose transporter 2. Activity is measured by DNA content using SYBR green in vitro.

Chain of Solute carrier family 2, facilitated glucose transporter member 1 (Homo sapiens) (P11166 whole entry): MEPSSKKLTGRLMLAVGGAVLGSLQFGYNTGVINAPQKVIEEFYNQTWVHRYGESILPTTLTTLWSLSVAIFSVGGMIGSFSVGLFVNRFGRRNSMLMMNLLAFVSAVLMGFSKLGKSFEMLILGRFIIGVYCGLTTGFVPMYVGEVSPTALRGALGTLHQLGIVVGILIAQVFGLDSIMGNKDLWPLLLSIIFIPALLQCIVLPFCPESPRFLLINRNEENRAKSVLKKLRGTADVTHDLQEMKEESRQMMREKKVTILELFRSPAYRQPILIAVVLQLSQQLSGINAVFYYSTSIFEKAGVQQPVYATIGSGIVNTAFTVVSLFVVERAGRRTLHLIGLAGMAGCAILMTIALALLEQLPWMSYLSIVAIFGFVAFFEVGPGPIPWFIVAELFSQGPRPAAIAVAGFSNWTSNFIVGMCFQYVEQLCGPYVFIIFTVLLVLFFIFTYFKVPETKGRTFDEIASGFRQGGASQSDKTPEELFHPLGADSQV

By inhibition is commonly meant the relative decrease from the control value, in per cent. For the compound `Cn1nc2ccc3ccccc3c2nc1=N`, the inhibition was found to be 59.2% in assay [1], 44.1% in assay [2] and 18.6% in assay [3].
In the same order, the values of `Cc1cccc(C(=O)N2CCN(Cc3cccc(NC(=O)c4ccco4)c3)CC2)c1` are -1.31%, 1.48% and 1.47%.
In the case of `COc1ccc(CN2CCC(NCc3ccc(C(F)(F)F)cc3)CC2)cc1`, the inhibition in assay [1] amounted to 19.2%; in assay [2] it was 14.1%; in assay [3], 14%.
In the same order, the values of `COC(=O)c1ccc(CCC(C)NCC(O)c2cccc(C(F)(F)F)c2)cc1` (stereo not given) are 0.8%, 0.12% and 3.23%.
In the same order, the values of `CCc1cccc(-n2c(=O)c3cccnc3n2CC(=O)NCc2ccccc2Cl)c1` are 9.08%, 9.17% and 4.33%.
In the same order, the values of `Cn1c(=O)c(-c2c(Cl)cccc2Cl)cc2cnc(Nc3ccc(N4CCOCC4)cc3)nc21` are 34.6%, 41% and 11.6%.
With `Clc1ccc(CNc2ccnc(NCCc3coc4ccccc34)n2)c(Cl)c1`, the inhibition was 5.99% in assay [1], 6.11% in assay [2] and 0.66% in assay [3].
In the same order, the values of `CC(=O)Oc1c(C2CCN(CCCCNC(=O)c3ccc(NC(=O)c4ccc(Cl)cc4)cc3)CC2)ccc2ccccc12` are 3.43%, 3.63% and 4.42%.
In the same order, the values of `CCc1ccccc1NC(=O)CN1CCN(c2ncnc3scc(-c4ccc(F)cc4)c23)CC1` are 1.81%, 3.65% and 2.87%.
In the same order, the values of `Cc1c(CNCCN2CCCCC2)c(C(=O)O)c(C)n1Cc1ccc(Cl)cc1` are -0.09%, 0.33% and 0.22%.
In the case of `Cc1cc(C(=O)NC2CCN(CC3(c4ccccc4)CCCCC3)CC2)on1`, the inhibition is 1.62% in assay [1], 0.59% in assay [2] and -0.45% in assay [3].
In the same order, the values of `COc1ccc2ccccc2c1CNCCCCCCNCc1c(OC)ccc2ccccc12` are 1.14%, -0.97% and -3.28%.
As to `CS(=O)(=O)NCCCNCc1ccc(-c2ccc(-c3nc4cc(C(F)(F)F)ccc4[nH]3)cc2)cc1`, the values for the inhibition in assay [1], in assay [2] and in assay [3] were 2.14%, 2.39% and 1.11%, respectively.
Turning to `Cc1cccc2nc(-c3cccc(-c4ccc(NC(=O)Nc5ccc(F)c(F)c5F)cc4)c3)[nH]c12`, the inhibition in assay [1] turned out to be 1.49%; in assay [2], 1.47%; in assay [3] it was 3.22%.
In the same order, the values of `CN1CCN(c2cccc(NC(=O)c3ccc(-c4ccc(C#N)cc4)cc3)c2)CC1` are 8.25%, 3.32% and 5.96%.
For `CCOc1ccc2[nH]c(-c3ccccc3)cc(=NN=Cc3ccncc3)c2c1`, the inhibition in assay [1] is 1.66%; in assay [2], 4.54%; in assay [3], -0.25%.
In the same order, the values of `COc1ccccc1/C=C/C(=O)NCCC1CCN(CCCCCNC(=O)/C=C/c2ccc(Cl)c(Cl)c2)CC1` are 16.2%, 13% and 12.2%.
In the same order, the values of `CCOC(=O)c1ccc(NC(=O)NCCCC2CCCN(CCCCCNC(=O)/C=C/c3ccc(Cl)c(Cl)c3)C2)cc1` (stereo not given) are 1.46%, 1.66% and 0.52%.
Consider `CC(C)N(Cc1ccccc1)C(=O)CN1C(=O)COc2ccc(S(=O)(=O)N3CCCCCC3)cc21`, for which the results for the inhibition in assay [1], in assay [2] and in assay [3] were 4.92%, 1.02% and 10.5%, respectively.
In the same order, the values of `CC(C)(Oc1c(C2CCN(CCCCNC(=O)c3ccc(-c4ccc(C#N)cc4)cc3)CC2)ccc2c1CCCC2)C(N)=O` are 0.07%, 0.7% and -1.31%.
In the same order, the values of `Oc1ccc(CCNCCCCCCNCCc2ccc(Br)cc2)cc1O` are 3.51%, 2.35% and 0.85%.
In the case of `C=C[C@H]1CN(CCCCCCC)CC[C@H]1CCN(C)c1ccnc2ccc(OC)cc12`, the inhibition in assay [1] is 1.17%; in assay [2] it was 2.44%; in assay [3], 2.13%.
In the same order, the values of `COc1ccc2c(=NN=Cc3ccccc3)cc(C)[nH]c2c1` are 12.1%, 11.5% and 8.31%.
In the case of `O=S(=O)(NCCN1CCCC1)c1ccc(-c2ccc(CNCc3ccsc3)cc2)s1`, the inhibition in assay [1] was 10.5%; in assay [2], 7.66%; in assay [3] it was 4.76%.
In the same order, the values of `CCCCCCNC(=O)C1Cc2c([nH]c3cc(Cl)ccc23)C2(CCN(CCC)CC2)N1` (stereo not given) are 3.28%, 2.13% and 2.32%.
For `O=C(NCCNc1ccnc(Nc2ccc(F)cc2)n1)c1cc2ccccc2s1`, the inhibition in assay [1] is 5.85%; in assay [2], 7.62%; in assay [3], 0.69%.
Turning to `Cc1cc(Nc2ccc(C)c(C)c2)n2nc(C)nc2n1`, the inhibition in assay [1] turned out to be 5.08%; in assay [2] it was 5.03%; in assay [3], 5.46%.
In the same order, the values of `COc1ccc(C=NN=c2cc(C)[nH]c3c(C)cccc23)c2ccccc12` are 1.53%, 1.31% and 5.67%.
In the same order, the values of `Cc1cc(N)cc2nc(-c3ccc(N)cc3)[nH]c12` are 3.09%, 2.43% and 1.68%.
With `Nc1ccc2[nH]cc(C3CCN(CC4CCC(NC(=O)/C=C/c5ccccc5Cl)CC4)CC3)c2n1` (stereo not given), the figures for the inhibition in assay [1], in assay [2] and in assay [3] were 3.23%, 3.23% and 2.48%, respectively.
As for `CN(C)c1ccc(CN2CCC(NC(=O)c3ccc(-c4cccc(C(F)(F)F)c4)s3)CC2)cc1`, the inhibition in assay [1] is 1.92%; in assay [2] it was -0.72%; in assay [3] it was 5.11%.
As for `O=C(Nc1ccc(OC2CCN(Cc3ccc(F)cc3)C2)cc1)c1ccco1` (stereo not given), the inhibition was found to be 2.22% in assay [1], 2.86% in assay [2] and 3.15% in assay [3].
In the same order, the values of `CCC(C)(C)c1ccc(Oc2ccc(NC(=O)Nc3ccc(Cl)c(Cl)c3)cc2)cc1` are 1.75%, 1.24% and 1.26%.
Take `COc1cc2nc(Nc3ccc4c(cnn4Cc4ccccc4)c3)nc(Nc3ccc4c(cnn4Cc4ccccc4)c3)c2cc1OC`: the inhibition was determined as 2.6% in assay [1], 2.44% in assay [2] and 0.51% in assay [3].
In the same order, the values of `CN(C)CCN1CCN(CCCN2c3ccccc3Sc3ccc(C(F)(F)F)cc32)CC1` are 3.37%, 3.77% and 3.66%.

The values above are taken from ChEMBL document CHEMBL3433997, “St. Jude Leishmania screening dataset” (2016).
